Dicer processing: inhibitors of human Dicer processing of pre-microRNA. Q9UPY3. z-score at 25 µM. cat-ELCCA pre-miR-21 Dicer processing, chemiluminescence; active compounds read high. 47,000 compounds, 6% hits. AID 1347074; in the data active = z-score above about 3, passing the limit was not always enough;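 note: plate controls were vehicle for no effect and no enzyme for full effect; higher signal means more uncleaved substrate so more Dicer inhibition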
Target sequence (Q9UPY3 whole entry, looked up): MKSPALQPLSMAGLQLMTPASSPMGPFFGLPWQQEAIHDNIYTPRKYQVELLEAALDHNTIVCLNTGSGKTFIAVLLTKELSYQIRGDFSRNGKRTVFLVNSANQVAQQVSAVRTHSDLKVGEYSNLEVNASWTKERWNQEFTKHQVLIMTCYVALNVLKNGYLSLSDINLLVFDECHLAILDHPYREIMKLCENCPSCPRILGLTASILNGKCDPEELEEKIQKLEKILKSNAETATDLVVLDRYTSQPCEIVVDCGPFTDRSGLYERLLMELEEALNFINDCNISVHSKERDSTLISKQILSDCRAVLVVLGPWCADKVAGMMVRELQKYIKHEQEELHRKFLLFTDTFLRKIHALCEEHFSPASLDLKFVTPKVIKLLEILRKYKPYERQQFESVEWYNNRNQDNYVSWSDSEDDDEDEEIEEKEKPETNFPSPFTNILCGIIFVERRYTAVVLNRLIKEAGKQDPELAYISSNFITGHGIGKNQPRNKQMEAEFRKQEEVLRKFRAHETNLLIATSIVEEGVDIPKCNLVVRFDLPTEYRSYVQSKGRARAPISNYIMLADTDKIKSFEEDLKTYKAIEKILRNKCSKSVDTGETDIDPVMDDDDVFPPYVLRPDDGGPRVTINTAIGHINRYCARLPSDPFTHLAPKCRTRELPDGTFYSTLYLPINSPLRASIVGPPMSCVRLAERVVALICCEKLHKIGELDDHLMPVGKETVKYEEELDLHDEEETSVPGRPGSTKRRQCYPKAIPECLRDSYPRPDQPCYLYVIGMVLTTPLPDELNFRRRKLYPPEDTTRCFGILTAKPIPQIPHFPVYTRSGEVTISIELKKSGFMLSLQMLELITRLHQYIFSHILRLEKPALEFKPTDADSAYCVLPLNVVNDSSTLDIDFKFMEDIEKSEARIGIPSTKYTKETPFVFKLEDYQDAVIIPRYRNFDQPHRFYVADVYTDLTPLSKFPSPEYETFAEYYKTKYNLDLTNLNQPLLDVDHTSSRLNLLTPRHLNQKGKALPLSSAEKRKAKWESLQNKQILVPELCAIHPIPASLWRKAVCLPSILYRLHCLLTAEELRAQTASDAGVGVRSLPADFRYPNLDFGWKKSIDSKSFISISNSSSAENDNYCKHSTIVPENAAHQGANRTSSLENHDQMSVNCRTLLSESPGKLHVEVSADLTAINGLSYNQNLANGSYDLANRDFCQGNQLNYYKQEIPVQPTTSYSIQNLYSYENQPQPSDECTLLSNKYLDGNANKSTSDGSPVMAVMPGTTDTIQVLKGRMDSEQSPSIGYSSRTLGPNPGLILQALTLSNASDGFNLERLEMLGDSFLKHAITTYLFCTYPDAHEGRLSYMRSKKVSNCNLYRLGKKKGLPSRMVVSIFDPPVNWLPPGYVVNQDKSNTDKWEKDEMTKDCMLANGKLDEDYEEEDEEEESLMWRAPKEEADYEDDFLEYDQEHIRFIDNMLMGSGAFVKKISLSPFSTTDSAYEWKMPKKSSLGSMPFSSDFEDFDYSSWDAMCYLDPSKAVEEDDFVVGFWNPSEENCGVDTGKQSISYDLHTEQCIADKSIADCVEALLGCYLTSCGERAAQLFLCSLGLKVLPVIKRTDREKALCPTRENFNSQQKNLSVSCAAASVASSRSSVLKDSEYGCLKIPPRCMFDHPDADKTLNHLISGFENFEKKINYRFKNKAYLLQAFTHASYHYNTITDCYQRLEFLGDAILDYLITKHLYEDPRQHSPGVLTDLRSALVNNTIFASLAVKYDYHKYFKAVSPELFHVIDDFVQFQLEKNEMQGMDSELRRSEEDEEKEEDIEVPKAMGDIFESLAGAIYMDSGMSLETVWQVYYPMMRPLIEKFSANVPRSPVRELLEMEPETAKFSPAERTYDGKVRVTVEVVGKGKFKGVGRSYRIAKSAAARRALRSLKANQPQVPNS
An asterisk follows results filed as active. Only a selection was taken, and hits are over-represented in it overall.

SMILES	Dicer processing
CCOC(=O)c1c(-c2ccccc2)c2oc3ccccc3c2[nH]c1=O	3.1*
N#Cc1ccc(CSc2ccccc2NC2OC(=O)c3ccccc32)cc1 (stereo unspecified)	3.2
Cc1nn(-c2ccccc2)c2nc(-c3ccco3)cc(C(F)(F)F)c12	0.61
O=C1CC(c2cccs2)CC2=C1C(c1cccc(O)c1)Nc1ccccc1N2 (stereo unspecified)	3.2*
CCc1ccc(C2CC(=O)NC(SC)=C2C#N)cc1 (stereo unspecified)	0.11
CSC(=CC(=O)c1ccc(Oc2ccc(Cl)cc2Cl)cc1)SC	1.3
COc1ccc(C2NC(=O)c3c(sc4c3CCCC4)N2)cc1 (stereo unspecified)	-1.2
O=C(O)CCSc1nnc(-c2cccnc2)o1	-0.09
CCc1ccccc1N1CC(O)=C(c2nc3ccccc3c(=O)[nH]2)C1=N	4.9*
CCOC(=O)c1c(NC(=O)CCC(=O)O)sc(C)c1-c1ccccc1	-1.6
Cc1cc(Cl)ccc1N=C(C#N)C1=C(O)c2ccccc2C1=O	4.8*
O=c1cc(CSc2ccc(Cl)cc2)nc(N2CCN(Cc3ccc4c(c3)OCO4)CC2)[nH]1	2.8
O=c1c(Cc2ccccc2)c(O)c2ccccc2n1-c1ccccc1	4*
CC(=O)Nc1ccc2nc(-c3ccc(-c4nc5ccc(NC(C)=O)cc5[nH]4)cc3)[nH]c2c1	-1
O=c1nc(SCc2c(Cl)cccc2Cl)nc(-c2ccc(Cl)cc2)[nH]1	5.9*
Cc1ccc(N2C(=O)c3oc4ccccc4c(=O)c3C2c2ccc(Br)cc2)nc1 (stereo unspecified)	2.7
N#C/C(=C\Nc1ccc(F)cc1F)C(=O)C1CC1	-0.99
Cc1c(S(=O)(=O)c2ccc(Cl)cc2)csc1S(=O)(=O)N1CCCCC1	2.1
Fc1ccc2c(c1)-c1c(cnc3cc(-c4ccccc4)nn13)CO2	-0.67
Cc1cc(C)c(C)c(S(=O)(=O)Nc2ccc3oc(=O)sc3c2)c1C	4.3*
CNC(=O)n1cc(Br)c(/C(N)=N\OCc2ccccc2)n1	0.37
O=C(OCCN1C(=O)C2C3c4ccccc4C(c4ccccc43)C2C1=O)c1ccccc1 (stereo unspecified)	1.2
COC(=O)CCC(=O)Nc1ccc(C)cc1	-0.19
CC1(C)SC(C(=O)O)N[C@H]1C(=O)O (stereo partly specified)	3.1*
O=C(Nc1ccc2ccccc2n1)c1cccs1	-0.6
SMILES	Dicer processing
Cc1ccc(C2Nn3c(nnc3-c3ccccc3)SC2C(=O)N2CCCCC2C)cc1 (stereo unspecified)	3*
CC1=CC(C)(C)Nc2ccc(OC(=O)c3ccc(Cl)cc3)cc21	4.6
COc1ccc(CN2CCN(S(C)(=O)=O)CC2)cc1OC	2.2
Cn1c(=O)c2c(nc(NCCOCCO)n2Cc2c(Cl)cccc2Cl)n(C)c1=O	0.41
O=c1cc(-c2ccccc2)nc2cc(-c3cccs3)[nH]n12	3.1*
CCOC(=O)c1sc(=S)n(-c2ccc(OC)cc2)c1N	2.2
N#Cc1ccccc1NC(=O)C1CCCCC1	-1.2
Cn1c(=O)c2c(ncn2Cc2ccc(Cl)cc2)n(C)c1=O	-0.04
O=C1CSCC(=O)N1c1ccccc1N1CCOCC1	-1.1
Cc1ccccc1-c1n[nH]c(=S)o1	-1.2
CCOC(=O)C1CCN(c2nc(OC)nc(OC)n2)CC1	-0.28
CC1(C)Cc2c(c(N3CCCC3)nc3sc4c(N5CCCC5)ncnc4c23)CO1	-0.5
Cc1ccc2nc3c(c(C(=O)O)c2c1)CCCC3	-0.76
Clc1ccc(Sc2nc3sccn3c2C=Nc2ccccc2)cc1	0.23
O=C(NC(=O)c1c(F)cccc1Cl)NN(Cc1c(F)cccc1Cl)c1ccccc1	-0.89
O=C(c1ccncc1)N(c1cc2sc(=O)oc2c2ccccc12)S(=O)(=O)c1ccc(F)cc1	-2.7
CCOC(=O)C1C(c2ccc(OC)c(OC)c2)C(C(=O)OCC)C(O)(C(F)(F)F)NC1(O)C(F)(F)F (stereo unspecified)	1.7
CC1CCC2C(=O)N(c3ccc(C(=O)OC(C)C(=O)c4ccccc4)cc3)C(=O)C2C1 (stereo unspecified)	3.1*
CCCCSC1=C(C#N)C(=O)NC(CCC)S1 (stereo unspecified)	5.4*
Cc1cc(C)c(NC(=S)NCc2csc3ccccc23)c(C)c1	2.5
O=C1CSC(=Nc2ccc(Cl)cc2)N1Cc1ccco1	-0.33
COc1ccccc1OCCn1cc(C(=O)C(C)(C)C)c2ccccc21	0.89
CSc1nc(NC(=O)C(C)C)c(C#N)n1Cc1ccco1	0.67
c1ccc(CN2CCN(C3CCCC3)CC2)cc1	-0.01
CCCN(CCC)C1=C(C(=O)c2ccccc2)N(CC(N)=O)S(=O)(=O)c2ccccc21	3.5*
SMILES	Dicer processing
CCN(C(=O)c1ccc2c(c1)CCO2)c1cccc2ccccc12	-0.12
COc1ccc(C2C(C#N)=C3N=C(N)c4ccccc4N3C3=C2C(=O)CC(C)(C)C3)cc1OC (stereo unspecified)	8.2*
CC(=O)c1nnn(-c2cccc(Cl)c2Cl)c1C	1.3
O=C(O)C1(c2ccccc2)CCCC1	2.4
c1ccc2[nH]c(CN3CCN(c4ncnc5sc6c(c45)CCCC6)CC3)nc2c1	-0.71
CC1CN=C(c2ccccc2)c2ccccc2C(=O)O1 (stereo unspecified)	-0.71
Cc1cc(C)c2c(N)c(C(=O)c3ccccc3Cl)sc2n1	-2.3
COc1ccc(C2CC(=O)C3=C(C2)NC(C)=C(C(=O)OC(C)C)C3c2ccc(N(C)C)cc2)cc1 (stereo unspecified)	3.8*
Cc1nnc(N2C(=O)C(O)=C(C(=O)c3cccs3)C2c2ccc(C(C)C)cc2)s1 (stereo unspecified)	0.33
Cc1ccc2ccc(C(Nc3ccccn3)c3ccccc3C)c(O)c2n1 (stereo unspecified)	0.11
CCN(C(=O)Nc1c(-c2c(Cl)cccc2Cl)noc1C)c1ccccc1	1.2
COc1ccc(Cc2c(Cl)nc(SC)nc2Cl)cc1	-0.78
CCOC(=O)C1=C(c2ccccc2)N=C2SCC(=O)N2C1c1cccc(OC)c1OC (stereo unspecified)	0.38
Fc1cccc(Cl)c1CSC(=S)N1CCSCC1	-0.6
COc1ccc(C2C3C(=O)N(Cc4ccccc4)C(=O)C3ON2c2ccccc2)cc1 (stereo unspecified)	0.46
NC(=S)Nc1ccc(C(F)(F)F)cc1	-0.82
N[C@@H](Cc1ccccc1)c1nnc(SCc2cccc(Cl)c2)o1	0.47
CCCN1C(=O)C(NC(C)=O)c2cc(Br)ccc21 (stereo unspecified)	0.49
CC(C)N(CCC#N)C(=O)Nc1ccc2c(c1)CCO2	0.86
COc1ccc2c(=O)c(Oc3cc(C)cc(C)c3)c(C(F)(F)F)oc2c1	16
CCOC(CC(=O)NNC(=S)NC)OCC	0.17
Nc1ccc(-c2nc3ccc(-c4nc5ccccc5o4)cc3[nH]2)cc1	6.5*
COc1ccc(/C(O)=C2\C(=O)C(=O)N(CCN(C)C)C2c2ccc(OC)c(OC)c2)cc1 (stereo unspecified)	1.4
CC(C)(C)NC(=S)NNC(=O)c1ccc(-c2ccc(Cl)cc2)s1	-0.16
C/S(=N\S(=O)(=O)c1ccccc1)c1ncc(Cl)cc1C(F)(F)F (stereo unspecified)	-0.84
Cc1ccc(-c2noc(-c3ccco3)n2)cc1	0.03
CCN(CC)c1ncc2c(=S)[nH]c(=S)[nH]c2n1	-0.96

Screening data as filed in PubChem BioAssay.
